Laboratory results taken from PubChem BioAssay.
Calls of active or inactive are those of the source.

Experiments:
[1] = small molecules captured by biotinylated probe aFSTL3 – biochemical, small-molecule microarray, fluorescence 635/667, stem cell growth factor project, primary screen (AID 1064); settings: higher = more signal;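 note: measures binding of the biotinylated anti-FSTL3 antibody to printed compounds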
[2] = binders from COS7 lysate, DM2A8 probe, primary screen, torsin A project, cell lysate, small-molecule microarray, fluorescence 635/667 (AID 1065); settings: higher = more signal, COS7 lysate expressing mutant human TOR1A
[3] = small molecules captured by biotinylated probe aFGF2 – biochemical, small-molecule microarray, fluorescence 635/667, stem cell growth factor project, primary screen (AID 1067); settings: higher = more signal;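 note: measures binding of biotinylated aFGF2 protein to printed compounds on slides; z-score merges feature fluorescence and signal-to-noise across triplicate slides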
[4] = small molecules captured by biotinylated probe aFGF10 – biochemical, small-molecule microarray, fluorescence 635/667, stem cell growth factor project, primary screen (AID 1071); settings: higher = more signal;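 note: score merges 667 nm spot intensity and signal to noise from triplicate slides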
[5] = molecular target: Neurogenic locus notch homolog protein 2 (Homo sapiens) (UniProt Q04721); assay: small molecules binding Notch2 protein – biochemical, small-molecule microarray, 635 nm fluorescence, stem cell growth factors, primary screen (AID 1073); settings: higher = more signal
[6] = molecular target: Pro-neuregulin-1, membrane-bound isoform (Homo sapiens) (UniProt Q02297); assay: small molecules binding neuregulin-1 protein – biochemical, small-molecule microarray, fluorescence 635/667, psychiatric disease protein project, primary screen (AID 1075); settings: NRG1 binding, 635 nm fluorescence, higher = more signal;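 note: score combines 667 nm spot fluorescence with signal to noise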
[7] = tested on: Neuregulin-1 EGF-like domain; assay: small molecules binding NRG1 EGF domain – biochemical, small-molecule microarray, 635 nm fluorescence, primary screen (AID 1081); settings: higher = more signal;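 note: binding of the protein to compounds printed on small-molecule microarray slides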
[8] = FRG1 expression reporter modulators in myotubes – cell-based, C2C12 myotubes, firefly/Renilla luciferase, luminescence, FRG1 inhibition for FSHD, primary screen (AID 1084); settings: FRG1 promoter luciferase, higher = more signal, called active from +8 up or from −8 down
[9] = small molecules captured by biotinylated probe aFST – biochemical, small-molecule microarray, fluorescence 635/667, stem cell growth factor project, primary screen (AID 1086); settings: higher = more signal;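 note: score merges 667 nm fluorescence with signal-to-noise of each printed compound spot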
[10] = binders of probe aHhip on microarray, primary screen, stem cell growth factor project, biochemical, small-molecule microarray, fluorescence 635/667 (AID 1087); settings: higher = more signal;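 note: score merges spot fluorescence at 667nm with spot signal to noise ratio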

Sequence of Neurogenic locus notch homolog protein 2 (Homo sapiens) (Q04721 whole entry, looked up, canonical isoform): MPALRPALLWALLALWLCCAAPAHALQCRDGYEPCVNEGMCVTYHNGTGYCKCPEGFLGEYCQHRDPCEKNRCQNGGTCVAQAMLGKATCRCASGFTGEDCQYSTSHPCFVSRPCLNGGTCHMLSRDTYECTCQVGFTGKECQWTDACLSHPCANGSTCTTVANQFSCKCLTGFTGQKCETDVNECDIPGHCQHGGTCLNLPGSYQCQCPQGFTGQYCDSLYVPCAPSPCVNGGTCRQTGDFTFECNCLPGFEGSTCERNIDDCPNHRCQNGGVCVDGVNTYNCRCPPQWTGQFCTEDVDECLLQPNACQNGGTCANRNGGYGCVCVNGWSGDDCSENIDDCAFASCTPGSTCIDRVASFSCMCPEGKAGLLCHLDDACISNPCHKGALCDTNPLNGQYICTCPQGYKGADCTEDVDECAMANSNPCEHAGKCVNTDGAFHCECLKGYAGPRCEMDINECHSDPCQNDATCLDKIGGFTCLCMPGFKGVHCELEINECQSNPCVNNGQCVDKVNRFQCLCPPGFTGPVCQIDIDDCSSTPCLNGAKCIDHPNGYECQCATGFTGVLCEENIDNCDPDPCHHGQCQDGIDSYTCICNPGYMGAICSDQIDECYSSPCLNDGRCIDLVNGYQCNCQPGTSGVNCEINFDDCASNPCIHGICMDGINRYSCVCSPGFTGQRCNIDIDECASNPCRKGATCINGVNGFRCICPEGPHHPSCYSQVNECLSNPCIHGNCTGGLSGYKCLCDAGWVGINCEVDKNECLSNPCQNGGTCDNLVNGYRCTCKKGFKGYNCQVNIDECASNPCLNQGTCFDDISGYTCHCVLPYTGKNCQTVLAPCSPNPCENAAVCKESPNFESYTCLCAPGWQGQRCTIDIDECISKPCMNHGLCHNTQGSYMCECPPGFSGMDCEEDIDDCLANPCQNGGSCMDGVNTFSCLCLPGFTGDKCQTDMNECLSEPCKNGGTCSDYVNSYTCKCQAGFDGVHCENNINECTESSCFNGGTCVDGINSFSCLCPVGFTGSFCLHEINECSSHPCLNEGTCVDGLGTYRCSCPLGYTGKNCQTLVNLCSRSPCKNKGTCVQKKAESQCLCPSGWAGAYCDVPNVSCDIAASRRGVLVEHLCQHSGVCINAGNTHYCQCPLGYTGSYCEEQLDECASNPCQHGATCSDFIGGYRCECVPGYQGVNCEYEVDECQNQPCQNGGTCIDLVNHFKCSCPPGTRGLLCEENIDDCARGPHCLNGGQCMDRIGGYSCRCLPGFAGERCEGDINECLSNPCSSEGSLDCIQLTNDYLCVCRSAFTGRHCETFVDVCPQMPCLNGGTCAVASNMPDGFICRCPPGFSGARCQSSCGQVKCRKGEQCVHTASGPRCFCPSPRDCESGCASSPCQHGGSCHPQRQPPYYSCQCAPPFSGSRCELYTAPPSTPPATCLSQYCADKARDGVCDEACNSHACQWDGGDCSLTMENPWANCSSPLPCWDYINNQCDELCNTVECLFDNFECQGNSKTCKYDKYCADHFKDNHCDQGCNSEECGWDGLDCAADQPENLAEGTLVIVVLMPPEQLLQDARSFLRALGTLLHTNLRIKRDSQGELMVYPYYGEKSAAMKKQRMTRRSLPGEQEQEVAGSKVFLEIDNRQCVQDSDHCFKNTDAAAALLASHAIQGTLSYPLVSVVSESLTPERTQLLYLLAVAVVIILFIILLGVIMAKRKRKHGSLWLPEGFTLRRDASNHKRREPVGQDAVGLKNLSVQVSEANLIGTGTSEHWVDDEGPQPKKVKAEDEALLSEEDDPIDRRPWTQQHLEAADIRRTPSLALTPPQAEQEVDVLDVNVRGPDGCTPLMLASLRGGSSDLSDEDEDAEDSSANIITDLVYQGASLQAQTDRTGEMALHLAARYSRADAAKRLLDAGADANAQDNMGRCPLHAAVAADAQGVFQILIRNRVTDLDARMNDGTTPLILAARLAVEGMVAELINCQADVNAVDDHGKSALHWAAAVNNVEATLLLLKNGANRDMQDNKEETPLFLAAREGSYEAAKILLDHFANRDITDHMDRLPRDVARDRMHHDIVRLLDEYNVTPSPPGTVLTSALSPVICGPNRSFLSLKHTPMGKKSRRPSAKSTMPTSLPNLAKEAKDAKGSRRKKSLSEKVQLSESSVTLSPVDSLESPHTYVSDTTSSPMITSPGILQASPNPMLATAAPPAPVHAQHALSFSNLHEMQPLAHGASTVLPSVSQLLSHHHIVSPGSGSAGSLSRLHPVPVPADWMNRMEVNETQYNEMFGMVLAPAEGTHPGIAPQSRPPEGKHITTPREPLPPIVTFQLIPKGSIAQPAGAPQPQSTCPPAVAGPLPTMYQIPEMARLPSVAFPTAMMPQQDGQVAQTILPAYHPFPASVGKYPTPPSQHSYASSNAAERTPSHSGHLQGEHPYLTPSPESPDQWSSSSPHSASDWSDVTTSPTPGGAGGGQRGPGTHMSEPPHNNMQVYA
Sequence of Pro-neuregulin-1, membrane-bound isoform (Homo sapiens) (Q02297 whole entry, looked up, the tested form may be a part, canonical isoform): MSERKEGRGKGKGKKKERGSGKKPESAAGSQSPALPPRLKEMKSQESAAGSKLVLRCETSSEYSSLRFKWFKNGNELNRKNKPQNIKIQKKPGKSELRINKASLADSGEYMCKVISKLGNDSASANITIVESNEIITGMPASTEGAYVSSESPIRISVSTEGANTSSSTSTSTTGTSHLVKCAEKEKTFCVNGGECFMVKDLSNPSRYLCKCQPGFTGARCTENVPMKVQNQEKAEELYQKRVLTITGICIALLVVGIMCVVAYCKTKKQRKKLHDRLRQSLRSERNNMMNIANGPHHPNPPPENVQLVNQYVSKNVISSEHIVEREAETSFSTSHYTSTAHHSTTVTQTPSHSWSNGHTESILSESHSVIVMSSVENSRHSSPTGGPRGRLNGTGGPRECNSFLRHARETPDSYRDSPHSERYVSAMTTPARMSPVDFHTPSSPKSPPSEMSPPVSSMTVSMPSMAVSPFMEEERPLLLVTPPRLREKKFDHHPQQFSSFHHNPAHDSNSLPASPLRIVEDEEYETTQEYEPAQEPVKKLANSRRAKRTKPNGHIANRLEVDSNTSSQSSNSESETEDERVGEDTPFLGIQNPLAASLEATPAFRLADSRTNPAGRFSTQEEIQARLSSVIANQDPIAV

Row | Compound | composite z-score [1] | composite z-score [2] | composite z-score [3] | composite z-score [4] | composite z-score [5] | composite z-score [6] | composite z-score [7] | z-score [8] | composite z-score [9] | composite z-score [10]
1 | CC(C)CNC(=O)[C@@H]1c2ccccc2C(=O)N(Cc2ccccc2Cl)[C@H]1c1ccc(CO)cc1 | 0.29 | 0.0116 | -0.129 | -0.833 | -0.595 | -1.27 | 0.252 | -1.38 (inactive) | -0.295 | -0.236
2 | COC(=O)[C@@]1(Cc2ccc(F)cc2)[C@H]2c3cc(C(=O)N(C)C)n(CCn4cc([N+](=O)[O-])nc4C)c3C[C@H]2CN1C(=O)c1ccccc1 | 0.729 | -0.498 | 0.22 | 0.422 | 1.43 | 1.36 | 1.19 | 1.26 (inactive) | 0.593 | -0.166
3 | C=CCOC(=O)[C@H]1[C@@H]2C(=O)O[C@@H](c3ccccc3)[C@@H](c3ccccc3)N2[C@@H](c2ccc(OCCOC(=O)[C@@H]3C[C@@H]4C(=O)N[C@@H](Cc5ccccc5)C(=O)N4[C@@H]3c3ccc(O)cc3)cc2)[C@]12C(=O)Nc1ccccc12 | -0.372 | 0.268 | -0.0713 | 0.278 | 0.217 | 0.403 | 1.21 | 0.503 (inactive) | -0.121 | -0.0645
4 | COC(=O)[C@H](Cc1ccc(O)cc1)N1CC2=CCCC=C[C@@H]2[C@H]1[C@H](O)Cc1ccccc1 | -0.565 | -0.214 | -0.124 | 0.288 | 0.35 | 0.166 | 0.324 | -0.106 (inactive) | 0.166 | -0.132
5 | COC(=O)c1ccc([C@H](NC(=O)c2ccccc2)[C@]2(C)C[C@H]2C2CCCCC2)cc1 | 0.735 | -0.678 | 0.056 | 0.172 | 1.22 | 1.18 | 0.678 | -1 (inactive) | 0.86 | 0.245
6 | CCCCC(=C=CC[C@@H](O)c1cccc(OCCO)c1)CCO | -0.219 | -0.555 | -0.057 | 0.601 | -0.277 | -0.0951 | 0.345 | -0.225 (inactive) | 0.0204 | -0.128
7 | CCCCN1CC=CC23O[C@@H]4C=CCOC(=O)[C@@H]4[C@H]2C(=O)N(CCO)[C@@H]3C1=O (stereo not given in full) | 1.37 | 0.0339 | -0.168 | -1.03 | -1.39 | 0.332 | 0.695 | 0.432 (inactive) | -0.657 | -0.0645
8 | O=C1C2C=CC(C(O)c3cccc(O)c3)N(Nc3ccccc3F)C2C(=O)N1c1ccccc1 (stereo not given) | 0.0355 | 0.74 | -0.0005 | -0.0284 | 0.0745 | 0.445 | 0.218 | 2.18 (inactive) | 0.725 | -0.437
9 | CCOC(=O)C1=CC[C@@H](c2ccc(F)cc2)N(S(=O)(=O)c2ccc(C)cc2)[C@H]1c1ccc([N+](=O)[O-])cc1 | -0.283 | -0.237 | -0.0277 | 0.639 | 1.26 | 1.1 | 1 | -0.507 (inactive) | 0.919 | -0.0645
10 | COCCCNC(=O)[C@@H]1c2ccccc2C(=O)N(C2CCCCC2)[C@H]1c1ccc(CO)cc1 | 0.503 | -0.763 | -0.105 | -0.564 | -1.03 | 1.2 | 1.45 | -0.108 (inactive) | -0.341 | -0.236
11 | CCOC(=O)C[C@H]1[C@H](OC(=O)c2ccc(-c3ccccc3)cc2)[C@@H](NC(=O)CC(C)C)c2cc(OCCCO)ccc2N1C(=O)Cc1ccc(OC)cc1 | 0.0706 | 0.445 | -0.0131 | 0.135 | 0.119 | 0.828 | -0.023 | -0.33 (inactive) | 0.367 | 0.77
12 | CC[C@H](C)C(=O)O[C@H]1CC[C@]2(C)C3=C(CCC2C1(C)C)[C@]1(C)CC[C@H]([C@H](C)CCCC(C)C)[C@@]1(C)CC3 (stereo not given in full) | -0.598 | 0.191 | -0.0691 | 0.332 | 0.414 | 0.0345 | 0.966 | 0.169 (inactive) | 0.0889 | 0.315
13 | NC(=O)NCC#Cc1ccc2c(c1)[C@]1(C(=O)N2)[C@H](C(=O)Nc2nc3ccccc3s2)[C@H]2C(=O)O[C@H](c3ccccc3)[C@H](c3ccccc3)N2[C@@H]1c1ccc(OCCO)cc1 | 0.155 | -0.164 | 0.0526 | 0.331 | 0.614 | -0.029 | -0.895 | 2.13 (inactive) | 0.99 | -0.347
14 | COc1ccccc1CN1C(=O)c2ccccc2[C@@H](C(=O)NCCCN(C)C)[C@@H]1c1ccc(CO)cc1 | -0.192 | 0.132 | -0.161 | 0.461 | -0.203 | 0.648 | 0.695 | -3.53 (inactive) | 0.0644 | -0.266
15 | COC(=O)[C@@]1(Cc2ccccc2CN=[N+]=[N-])COC(c2ccc(OCCCO)cc2)=N1 | 1.28 | -1.34 | -0.245 | -0.565 | -1.79 | 0.305 | 0.62 | -0.988 (inactive) | -0.575 | -0.137
16 | Cc1ccc(F)cc1S(=O)(=O)N[C@@H]1CCN(Cc2ccc3[nH]ccc3c2)C1 | -0.0434 | 0.216 | -0.0717 | 0.652 | 0.523 | 0.91 | 0.563 | -3.16 (inactive) | 0.356 | -0.134
17 | COc1ccccc1CN1C(=O)c2ccccc2[C@](Cc2ccccc2I)(C(=O)NCCCN(C)C)[C@@H]1c1ccc(CO)cc1 | -0.967 | -0.501 | -0.116 | 0.483 | 0.452 | 0.683 | 1.19 | -3.16 (inactive) | -0.0929 | -0.37

Row | Compound | composite z-score [1] | composite z-score [2] | composite z-score [3] | composite z-score [4] | composite z-score [5] | composite z-score [6] | composite z-score [7] | z-score [8] | composite z-score [9] | composite z-score [10]
18 | C=C(COC)C(=O)CC[C@@H](OC(=O)c1cccnc1)c1cccc(OCCO)c1 | 0.0424 | 0.759 | -0.0332 | 0.455 | -0.0967 | 0.851 | 0.762 | 0.587 (inactive) | 0.532 | -0.171
19 | COc1ccc(CCNC(=O)[C@@]2(C)c3ccccc3C(=O)N(Cc3cc(C(F)(F)F)cc(C(F)(F)F)c3)[C@H]2c2ccc(CO)cc2)cc1 | 1.42 | 1.35 | 0.383 | -0.27 | -0.57 | 1.73 | 1.3 | -1.62 (inactive) | 0.169 | 1.69
20 | COc1ccc(NC(=O)O[C@H]2[C@H](OC(=O)Nc3ccc4c(c3)OCO4)[C@H](OC(=O)Nc3ccc4c(c3)OCO4)[C@@H](OC)O[C@@H]2CO)cc1 | 0.198 | 0.347 | 0.0519 | 0.739 | 0.302 | 0.978 | 0.905 | 3.53 (inactive) | 0.327 | 0.142
21 | C[C@@H](OCc1ccccc1)C1NC(=O)[C@@]23C(=O)N[C@@H](Cc4ccccc4)C2[C@H](C)[C@@]2(C)O[C@H]2C3/C=C/C/C=C\CNC(=O)[C@H](Cc2ccccc2)NC1=O (stereo not given in full) | -0.497 | -0.0147 | -0.199 | 0.709 | -0.284 | -0.239 | 0.438 | 3.33 (inactive) | -0.128 | 0.103
22 | N[C@@H](Cc1ccccc1)Cn1cc(C2(O)CCCCC2)nn1 | -0.337 | 0.543 | -0.0718 | -0.244 | -0.232 | 0.138 | -0.204 | 2.2 (inactive) | 1.27 | 0.0722
23 | COC(=O)C1(CC(C)C)C=C2C(=C(C(C)C)C(=O)C2C)CN1 (stereo not given) | 0.901 | -0.241 | -0.0578 | -0.589 | -0.507 | 0.607 | 0.19 | 1.65 (inactive) | 0.315 | -0.0603
24 | NC(=O)NCC#Cc1ccc2c(c1)[C@]1(C(=O)N2)[C@H](C(=O)N2CCCCCCC2)[C@H]2C(=O)O[C@H](c3ccccc3)[C@H](c3ccccc3)N2[C@@H]1c1ccc(O)cc1 | 3.57 | 0.346 | 0.688 | 0.8 | 0.879 | 0.94 | 0.947 | 0.805 (inactive) | 2.99 | 2.75
25 | C=C(COC)/C(=C/C[C@H](OC(=O)c1ccncc1)c1ccc(OCCO)cc1)c1cc(C(=O)OC)ccc1OC | -0.139 | -0.0024 | 0.0436 | 1.08 | 0.0841 | 0.358 | 1.03 | -0.992 (inactive) | 1.42 | 0.113
26 | C=CC[C@@]1(C(=O)O)N=C(c2ccc(OCCCO)cc2)O[C@@H]1c1ccccc1CN=[N+]=[N-] | -0.232 | 0.334 | -0.0518 | 0.744 | 0.955 | 1.79 | 1.08 | 4 (inactive) | 0.0959 | -0.007
27 | COCCOC(=O)N1C(=O)[C@@]2(c3cc(C#CCCO)ccc31)[C@H](c1ccc(O)cc1)N1[C@H](c3ccccc3)[C@H](c3ccccc3)OC(=O)[C@H]1[C@@H]2C(=O)N1CCc2cc(OC)c(OC)cc2C1 | 0.0104 | 0.366 | -0.0004 | 0.525 | 1.36 | 1.04 | 1.32 | -0.994 (inactive) | 0.411 | -0.271
28 | C[C@]1(C(=O)NCC(F)(F)F)c2ccccc2C(=O)N(Cc2ccc(OC(F)(F)F)cc2)[C@H]1c1ccc(CO)cc1 | -0.303 | 0.67 | -0.0757 | 0.198 | -0.298 | 0.0763 | 0.531 | -3.89 (inactive) | -0.209 | -0.0645
29 | C=CCC(OC(C)=O)[C@@H]1[C@@H](N(Cc2ccc(-c3ccccc3)cc2)C(=O)c2cccc3ccccc23)c2cc(OCCCO)ccc2N1C(=O)c1ccc2ccccc2c1 (stereo not given in full) | -0.254 | -0.0509 | -0.0973 | 0.246 | 0.045 | -0.179 | -0.172 | -0.891 (inactive) | 0.277 | -0.0672
30 | CCOC(=O)C1=CC[C@@H](c2ccccc2Cl)N(S(=O)(=O)c2ccc(C)cc2)[C@H]1c1cccc(OC)c1 | -0.329 | 0.0632 | -0.0276 | 0.317 | 0.408 | 0.0948 | 0.971 | -0.38 (inactive) | 0.289 | 0.0139
31 | O=C1OCCC=C[C@H]2OC34C=CCN(CCN5CCOCC5)C(=O)[C@H]3N(CCCO)C(=O)[C@@H]4C12 (stereo not given in full) | -0.0143 | -2.48 | -0.14 | -0.776 | -0.956 | 0.399 | -0.873 | 0.122 (inactive) | -0.272 | -0.0994
32 | C#CCN([C@H](/C=C/C1CC1)[C@@H](O)Cc1ccccc1)[C@@H](Cc1ccccc1)C(=O)OC | 0.262 | -0.134 | -0.121 | -0.363 | -0.807 | -0.458 | -0.706 | -1.67 (inactive) | -0.0804 | -0.123
33 | O=C1C2C=CC(C(O)c3ccc([N+](=O)[O-])cc3)N(Nc3ccccc3)C2C(=O)N1c1ccccc1 (stereo not given) | -0.228 | 0.0467 | 0.0589 | -0.115 | 1.4 | 1.07 | 1.25 | -0.699 (inactive) | 0.564 | 0.211
